# Bioassay records: PubChem, Broad Institute
# PfHsp40 yeast – rescue of yeast from PfHsp40 toxicity, primary screen, S. cerevisiae, ATP luminescence | S. cerevisiae expressing PfHsp40, growth rescue | growth rescue, % at 12.5 µM | 340,000 tested, 0.68% active; in the data active = growth rescue above about 28%, passing the limit was not always enough; inconclusive = no clear call, values can overlap the other calls;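 note: yeast W303a lacking pdr1 and pdr3 grown in galactose medium; growth measured after three days at 30 °C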
# TcdB inh – TcdB glycohydrolase inhibitors, primary screen, biochemical, single point, plate reader | TcdB glycohydrolase enzymatic assay | inhibition, % at 9.99 µM | 350,000 tested, 0.24% active; in the data active = inhibition above about 10%
# Target sequence (P18177 whole entry, looked up): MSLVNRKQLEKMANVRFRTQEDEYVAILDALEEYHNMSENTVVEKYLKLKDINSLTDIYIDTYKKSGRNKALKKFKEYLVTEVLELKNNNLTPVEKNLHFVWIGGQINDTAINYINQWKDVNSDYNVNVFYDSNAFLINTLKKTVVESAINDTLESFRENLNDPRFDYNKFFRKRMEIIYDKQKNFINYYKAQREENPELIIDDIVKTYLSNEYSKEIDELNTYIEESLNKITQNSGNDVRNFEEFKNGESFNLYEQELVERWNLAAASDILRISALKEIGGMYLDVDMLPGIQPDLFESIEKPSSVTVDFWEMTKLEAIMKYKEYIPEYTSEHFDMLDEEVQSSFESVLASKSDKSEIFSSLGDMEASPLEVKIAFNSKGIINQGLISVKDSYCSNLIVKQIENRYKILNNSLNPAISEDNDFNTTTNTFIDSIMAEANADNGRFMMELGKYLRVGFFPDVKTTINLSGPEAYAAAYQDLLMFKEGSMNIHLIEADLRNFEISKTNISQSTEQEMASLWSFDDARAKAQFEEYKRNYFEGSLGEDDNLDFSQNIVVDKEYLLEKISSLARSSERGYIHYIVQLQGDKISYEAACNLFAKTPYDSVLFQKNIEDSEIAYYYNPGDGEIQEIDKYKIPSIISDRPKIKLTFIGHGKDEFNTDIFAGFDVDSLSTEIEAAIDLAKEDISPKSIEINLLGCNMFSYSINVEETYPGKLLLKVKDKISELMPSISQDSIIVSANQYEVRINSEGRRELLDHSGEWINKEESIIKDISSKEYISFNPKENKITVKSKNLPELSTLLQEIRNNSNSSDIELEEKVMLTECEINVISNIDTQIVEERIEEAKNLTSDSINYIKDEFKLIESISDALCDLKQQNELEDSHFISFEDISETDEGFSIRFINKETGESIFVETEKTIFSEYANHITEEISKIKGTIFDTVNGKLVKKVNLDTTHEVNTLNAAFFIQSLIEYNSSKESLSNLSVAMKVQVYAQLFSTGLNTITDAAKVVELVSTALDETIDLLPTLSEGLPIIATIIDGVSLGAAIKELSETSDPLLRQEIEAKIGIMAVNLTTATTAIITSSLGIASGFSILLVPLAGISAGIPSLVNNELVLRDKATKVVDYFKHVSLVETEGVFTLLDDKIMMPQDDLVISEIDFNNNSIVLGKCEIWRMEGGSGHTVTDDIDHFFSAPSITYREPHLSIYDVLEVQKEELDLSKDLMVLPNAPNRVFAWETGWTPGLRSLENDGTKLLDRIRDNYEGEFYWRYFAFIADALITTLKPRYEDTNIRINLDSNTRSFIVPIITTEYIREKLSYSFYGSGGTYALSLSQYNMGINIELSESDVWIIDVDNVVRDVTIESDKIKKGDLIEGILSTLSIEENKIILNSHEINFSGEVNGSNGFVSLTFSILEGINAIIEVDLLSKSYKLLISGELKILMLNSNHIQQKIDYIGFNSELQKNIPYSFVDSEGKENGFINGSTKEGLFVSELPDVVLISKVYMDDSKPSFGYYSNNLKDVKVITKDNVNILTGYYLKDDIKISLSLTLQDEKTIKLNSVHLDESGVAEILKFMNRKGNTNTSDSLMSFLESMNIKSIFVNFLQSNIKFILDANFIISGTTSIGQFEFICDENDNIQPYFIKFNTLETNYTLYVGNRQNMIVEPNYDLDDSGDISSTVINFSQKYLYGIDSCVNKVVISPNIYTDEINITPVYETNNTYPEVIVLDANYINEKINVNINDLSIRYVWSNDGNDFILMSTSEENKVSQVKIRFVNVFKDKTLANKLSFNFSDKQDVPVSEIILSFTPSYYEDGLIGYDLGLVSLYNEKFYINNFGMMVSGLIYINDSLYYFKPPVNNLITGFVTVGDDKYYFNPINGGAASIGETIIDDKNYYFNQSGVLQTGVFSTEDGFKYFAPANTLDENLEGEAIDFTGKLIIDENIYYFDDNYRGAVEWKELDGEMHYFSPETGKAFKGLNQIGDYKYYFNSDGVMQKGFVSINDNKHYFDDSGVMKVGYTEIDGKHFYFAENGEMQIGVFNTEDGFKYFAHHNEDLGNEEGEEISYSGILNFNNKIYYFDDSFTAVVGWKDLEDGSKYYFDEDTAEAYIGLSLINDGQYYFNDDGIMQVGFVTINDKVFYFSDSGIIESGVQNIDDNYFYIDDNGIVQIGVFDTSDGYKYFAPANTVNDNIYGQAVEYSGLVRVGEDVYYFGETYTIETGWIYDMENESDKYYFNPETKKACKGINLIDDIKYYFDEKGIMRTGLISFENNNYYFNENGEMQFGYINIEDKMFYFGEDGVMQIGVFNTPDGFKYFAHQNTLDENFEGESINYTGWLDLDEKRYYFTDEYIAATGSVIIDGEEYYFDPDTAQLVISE
# BioA inh – M. tuberculosis BioA enzyme inhibitors, primary screen, biochemical, plate reader, single point, HTS; 7,8-diaminopelargonic acid synthase BioA (Mycobacterium tuberculosis); purified M. tuberculosis BioA enzyme; inhibition, % at 9.99 µM; 360,000 tested, 0.096% active; AID 602481, 2012; in the data active = inhibition above about 40%; inconclusive = no clear call, values can overlap the other calls
# PrP 5UTR inh – inhibition of PrP 5' UTR reporter expression; cell-based PrP 5' UTR mRNA reporter, plate reader; inhibition, % (no concentration beside the values); 340,000 tested, 0.35% active; in the data active = inhibition above about 52%; note: 0 = median of the neutral control wells
# FadD28 binding – inhibitors of FadD28 bisubstrate probe binding, primary screen, biochemical, fluorescence polarization, single point; Mycobacterium tuberculosis FadD28 fatty-acid-AMP ligase; inhibition, % at 12.5 µM; 360,000 tested, 0.22% active; AID 588549, 2011; in the data active = inhibition above about 8.5%, passing the limit was not always enough; inconclusive = no clear call, values can overlap the other calls
# An asterisk follows results filed as active; u = inconclusive; x = no result given. This is a sample that favours compounds with a hit; in the whole collection about 1.1% have one here.
SMILES,PfHsp40 yeast,TcdB inh,BioA inh,PrP 5UTR inh,FadD28 binding
Cc1cc(C)c2c(=O)n(CC(=O)Nc3ccc(Cl)cc3)sc2n1,u,0.1,x,-15.5,-0.6
CC(=O)N1c2ccc(S(=O)(=O)NCCC(=O)NCCc3cccc(C)c3)cc2CC1C (centres undefined),67.7*,3.0,-1.9,-5.8,-3.1
C[C@@]12C(=O)Nc3cc(F)c(F)cc3C(=O)N1[C@H]1c3ccccc3OC[C@@H]1[C@@H]2c1ccccc1,12.0,0.3,-0.6,-4.0,-5.0
Cc1ccc(O)c(-c2cc(-c3cccc(Br)c3)n[nH]2)c1,119.3*,1.3,-1.2,-59.2,-17.8
CCS(=O)(=O)NCC[C@H]1CC[C@H](NS(=O)(=O)c2cccc(Cl)c2)[C@H](CO)O1,x,-1.9,3.5,x,x
O=c1ccc2cc(O)c(O)cc2o1,0.4,13.2*,0.0,-26.8,-3.8
CCOC(=O)c1c2c(n(-c3ccc(OC)cc3)c1C)C(=O)C(=O)c1ccccc1-2,85.3*,x,x,-43.3,-0.6
CCCNC(=O)N1CCC2(CC1)CN(C(=O)CC)[C@@H](CO)c1[nH]c3cc(OC)ccc3c12,x,-0.4,x,x,x
CC1CCN(S(=O)(=O)c2ccc(C(=O)NNC(=O)C3CC3)cc2)CC1,124.4*,-1.8,x,-5.4,-1.6
COC(=O)C[C@H]1CC[C@H]2[C@@H](COc3ccc(NC(=O)Nc4cc(C)cc(C)c4)cc3C(=O)N2C)O1,x,-1.8,-0.7,x,x
C/C=C/c1ccc([C@H]2[C@@H](CO)N(C(=O)CC)[C@H]2CN(C)C(=O)NC(C)C)cc1,x,-0.1,x,x,x
O=C(C[C@@H]1CC[C@H]2[C@@H](COC[C@@H](O)CN2C(=O)c2cccnc2)O1)NCc1ccc(Cl)cc1,x,0.1,0.3,x,x
O=C(c1ccccc1F)N1C[C@H]2[C@@H](c3ccccc31)[C@H](CO)N2C(=O)c1cccnc1,x,-10.0,-4.0,x,x
Cc1ccc(S(=O)(=O)N2CCCC2C(=O)O)cc1 (centres undefined),-0.7,0.3,0.1,-13.1,0.7
COc1cc(C(=O)Nc2nc(-c3cccs3)cs2)cc(OC)c1OC,41.2*,1.5,-0.6,-35.6,-7.1
COc1cccc2c1C(=O)c1c(O)c3c(c(O)c1C2=O)C[C@@](O)(C(=O)CO)C[C@@H]3OC1CC(N)C(O)C(C)O1 (some centres undefined),2.6,-15.2,x,41.1,52.8*
O=C(CNc1cccc2ccccc12)N/N=C/c1ccc(C(=O)O)cc1,-1.1,-0.8,2.0,-26.4,38.2*
C/C(C/C(C)=C1/SC(=S)NC1=O)=C1\SC(=S)NC1=O,3.1,-2.3,x,-32.5,19.9*
C[C@H]1CN([C@@H](C)CO)C(=O)c2cccc(N(C)C)c2O[C@@H]1CN(C)Cc1ccc(C(F)(F)F)cc1,x,0.0,2.1,x,x
Cc1ccc(-c2csc(NC(=O)/C=C/c3ccco3)c2C(=O)O)cc1,0.0,14.6*,5.2,0.1,1.7
O=Cc1c(OCc2ccccc2)ccc2ccccc12,100.5*,0.4,4.9,-57.6,-1.5
COCC(=O)N(C)C[C@@H]1Oc2ncc(C#Cc3cccnc3)cc2C(=O)N([C@@H](C)CO)C[C@@H]1C,x,-1.4,1.1,x,x
C[C@H]1CN([C@@H](C)CO)C(=O)Cc2cc(NC(=O)Nc3ccc4c(c3)OCO4)ccc2O[C@H]1CN(C)C(=O)Nc1ccc(C(F)(F)F)cc1,x,0.4,-2.8,x,x
Nc1c(Cl)cc(-c2[nH]c3cc(C(=O)NCCO)ccc3c(=O)c2O)cc1Cl,43.4*,1.2,0.8,-26.4,-6.2
CCN(CC)CCCNC(=O)c1cn(CC)c2ccc(S(=O)(=O)N3CCc4ccccc4C3)cc2c1=O,-0.4,0.4,x,-4.9,-0.4
SMILES,PfHsp40 yeast,TcdB inh,BioA inh,PrP 5UTR inh,FadD28 binding
Cc1ccc(S(=O)(=O)N(C)C[C@H]2Oc3ccc(NS(=O)(=O)c4c(C)noc4C)cc3C(=O)N([C@@H](C)CO)C[C@@H]2C)cc1,x,0.3,-2.8,x,x
O=C(CSc1ncccn1)N1CCCc2ccccc21,1.0,-1.4,x,-18.8,0.5
CCOc1ccc(/C=C2\SC(=S)NC2=O)cc1OC,-0.6,-0.4,1.8,-31.8,-0.3
Nc1c(Cl)ncnc1N/N=C/c1ccc2ccccc2n1,502.5*,0.1,x,-22.4,-0.1
O=C(/C(=N/N=C/c1ccc(O)c(O)c1O)c1ccccc1)c1ccccc1,519.6*,-3.1,-2.1,-52.9,-3.3
O=C(Nc1ccc(Nc2ccccc2)cc1)C(Cl)(Cl)Cl,33.2*,x,x,-13.8,3.3
COc1ccccc1CNC(=O)C[C@@H]1CC[C@@H]2[C@H](COC[C@H](O)CN2C(=O)Nc2ccccc2)O1,x,-0.1,0.0,x,x
CC(C)C#Cc1ccc2c(c1)O[C@@H](CN(C)C(=O)Nc1ccccc1)[C@@H](C)CN([C@H](C)CO)S2(=O)=O,x,x,3.0,x,x
CSc1ccccc1NC(=O)C1=CC(c2ccc(C)cc2)=NS(=O)(=O)N1C,-1.6,29.1*,-1.7,-7.8,-0.9
S=C(NCc1ccco1)Nc1cccc(Cl)c1,3.7,x,x,-18.4,0.2
COCC(=O)Nc1ccc2c(c1)C(=O)N(C)[C@H]1CC[C@H](CC(=O)O)O[C@H]1CO2,x,x,9.2,x,x
CC(C)N1CCc2c(sc(NC(=O)c3ccc([N+](=O)[O-])o3)c2C(N)=O)C1,0.1,0.7,5.6,95.4*,-3.8
CC=Cc1ccc2n(c1=O)C[C@H]1[C@H](CO)[C@@H](C(=O)N(C)C)N(Cc3cccc(F)c3)[C@@H]21 (mixture of isomers),x,-1.4,6.4,x,x
C[C@@H]1CN([C@@H](C)CO)S(=O)(=O)c2ccc(-c3cccc(C#N)c3)cc2O[C@H]1CN(C)C(=O)c1cccnc1,x,-0.5,0.7,x,x
CCc1ccc(N2C(=O)CN(Cc3ccc(OC)c(OC)c3)C2=S)cc1,31.4*,0.7,-1.1,-9.1,-1.1
CC(Cc1ccc(O)cc1)NCC(O)c1ccc(O)c(O)c1 (centres undefined),x,-7.0,-1.2,x,8.2*
O=C(Nc1nnc(SCc2ccc(F)cc2)s1)c1ccccn1,161.4*,0.8,x,12.3,0.8
C[C@@H]1CCCCO[C@H](CN(C)CC2CC2)[C@@H](C)CN([C@H](C)CO)C(=O)c2cc(NS(=O)(=O)c3ccc(Cl)cc3)ccc2O1,x,-1.0,2.2,x,x
O=C(c1cc(-c2ccccc2)n[nH]1)N1CCN(S(=O)(=O)c2ccccc2)CC1,30.2*,0.2,-1.5,-31.9,-4.1
Cc1ccc(NC(=O)NNC(=O)c2cc3ccccc3cc2O)cc1,69.6*,0.0,-1.8,-12.5,-2.6
CN1c2ccc(-c3cccc(F)c3)cc2[C@H]2[C@H](CCN2C(=O)C2CCOCC2)[C@@H]1CO,x,0.7,38.3,x,x
COc1ccc(S(=O)(=O)N(C)C[C@H]2Oc3c(NC(=O)Nc4ccc(F)cc4)cccc3C(=O)N([C@H](C)CO)C[C@@H]2C)cc1,x,0.7,x,x,x
CSCCC(NS(=O)(=O)c1cccs1)C(=O)NCc1ccc(C)cc1 (centres undefined),-0.1,0.1,-1.3,-14.3,-2.3
CCOC(=O)c1cccc(NC(=O)CCNS(=O)(=O)c2cccc3nonc23)c1,0.1,16.1*,1.3,-12.6,-3.9
COc1ccc(NC(=O)c2ccc(N(C)S(C)(=O)=O)cc2)cc1OC,0.7,0.5,16.9,-40.1,-2.5
CCNC(=O)C[C@H]1CC[C@@H]2[C@H](COc3ccc(NC(=O)c4ccc5c(c4)OCO5)cc3C(=O)N2C)O1,x,12.8*,4.9,x,x
COc1ccccc1C1CCN(C(=O)C2CCCCC2)CC1,-0.2,-4.0,-0.1,-24.1,-2.5
